Assay in all cases: NCI-60 one-dose screen, 48 h (100 = growth as untreated, 0 = no growth, -100 = all killed)
One experiment concerns SR leukemia. Conditions: 10 µM unless noted.
Another experiment has as its system RPMI-8226 leukemia. The following applies: 10 µM unless noted.
Another experiment has as its system OVCAR-8 ovarian. Conditions: 10 µM unless noted.
A further experiment deals with OVCAR-5 ovarian. The following applies: 10 µM unless noted.
In a further experiment the test system is SK-OV-3 ovarian. The following applies: 10 µM unless noted.
The next experiment concerns IGROV1 ovarian. The following applies: 10 µM unless noted.
In a further experiment the test system is OVCAR-3 ovarian. The following applies: 10 µM unless noted.
The test system of a further experiment is HS 578T breast. The following applies: 10 µM unless noted.
For a further experiment, the system named is T-47D breast. Conditions: 10 µM unless noted.
The next experiment relates to BT-549 breast. Conditions: 10 µM unless noted.
The subject of another experiment is MDA-MB-435 melanoma. Conditions: 10 µM unless noted.
Another experiment deals with SW-620 colon. Conditions: 10 µM unless noted.
The test system of the next experiment is MCF7 breast.
A further experiment concerns HCT-116 colon. The following applies: 10 µM unless noted.
In the next experiment the test system is HCC-2998 colon. Conditions: 10 µM unless noted.
In the next experiment the test system is KM12 colon. The following applies: 10 µM unless noted.
A further experiment relates to OVCAR-4 ovarian. Conditions: 10 µM unless noted.
Another experiment concerns NCI/ADR-RES ovarian. The following applies: 10 µM unless noted.

Several values for one entry are separate records, joined by “and”; a condition that tells them apart may be missing. Identical values can stand only once. About 83,000 compounds went through this panel and 20% of them were active in at least one assay; those are over-represented in the sample as a whole.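 Assay: single dose, 48 h. Readout: percent growth (0 = no net growth; negative = cell death). Active: <10.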 A number with no mark means an inactive call. Activity calls are given as the source filed them.

As for `S=C(N/N=C/c1ccccn1)Nc1ccccn1`, the growth in the experiment on SR leukemia was -29% (active); in the experiment on RPMI-8226 leukemia, -2.91% (active); in the experiment with OVCAR-8 ovarian it was 14.2%; in the experiment with OVCAR-5 ovarian, 49.2%; with SK-OV-3 ovarian it was 36.4%; in the experiment on IGROV1 ovarian it was 27%. The growth is -0.151% (active) in the experiment on OVCAR-3 ovarian; 97.4% with HS 578T breast; 31% in the experiment on T-47D breast; 38.1% with BT-549 breast; 47.4% in the experiment with MDA-MB-435 melanoma; 32.8% in the experiment on SW-620 colon. The growth in the experiment with MCF7 breast (10 µM) is 14.3%; in the experiment on HCT-116 colon it was 1.18% (active); with HCC-2998 colon, 25.2%; with KM12 colon, 29.7%.
Turning to `NC(N)=N/N=C/c1ccc([N+](=O)[O-])o1`, the growth is 98.3% in the experiment with SR leukemia; 78.7% in the experiment on RPMI-8226 leukemia; 79.7% in the experiment on OVCAR-8 ovarian; 123% with OVCAR-5 ovarian; 82.8% in the experiment on OVCAR-4 ovarian; 116% in the experiment with SK-OV-3 ovarian. Besides, the growth with IGROV1 ovarian was 98%; in the experiment with OVCAR-3 ovarian, 83.1%; in the experiment with NCI/ADR-RES ovarian, 99.5%; with T-47D breast it was 96.7%; with BT-549 breast it was 94.5%; in the experiment with MDA-MB-435 melanoma, 115%. In addition, the growth with SW-620 colon was 105%; in the experiment on MCF7 breast (10 µM), 72.4%; with HCT-116 colon, 89%; with HCC-2998 colon it was 88%; in the experiment on KM12 colon, 82.3%.
In the case of `COc1ccc2nc3cc(Cl)ccc3c(NCCNc3c4ccc(Cl)cc4nc4ccc(OC)cc34)c2c1`, the growth was -29.8% (active) in the experiment with SR leukemia; -34.5% (active) in the experiment on RPMI-8226 leukemia; -65.4% (active) with OVCAR-8 ovarian; -90.1% (active) with OVCAR-5 ovarian; -43.6% (active) with OVCAR-4 ovarian; -95.6% (active) in the experiment on SK-OV-3 ovarian. Moreover, the growth was -78.9% (active) with IGROV1 ovarian; -92.5% (active) with OVCAR-3 ovarian; -64.4% (active) in the experiment with T-47D breast; -76.6% (active) in the experiment with BT-549 breast; -78.9% (active) in the experiment on MDA-MB-435 melanoma; -50.4% (active) in the experiment on SW-620 colon. In addition, the growth with MCF7 breast (10 µM) is -70% (active); in the experiment on HCT-116 colon, -83.3% (active); with HCC-2998 colon it was -82.2% (active); in the experiment with KM12 colon, -71.8% (active).
In the case of `COc1cc(NS(C)(=O)=O)ccc1Nc1c2ccccc2nc2ccccc12`, the growth in the experiment on SR leukemia is 19.4% [2.5 µM]; in the experiment on RPMI-8226 leukemia, 11.3% [2.5 µM]; in the experiment with OVCAR-5 ovarian, 46.8% [2.5 µM]; in the experiment on OVCAR-4 ovarian it was 87.8% [2.5 µM]; in the experiment on SK-OV-3 ovarian it was 32.5% [2.5 µM]; in the experiment on IGROV1 ovarian it was 48.6% [2.5 µM]. For the same compound, the growth is 58.7% [2.5 µM] in the experiment with OVCAR-3 ovarian; -6.75% [2.5 µM] (active) with HS 578T breast; 70.2% [2.5 µM] with NCI/ADR-RES ovarian; 23.1% [2.5 µM] with T-47D breast; 20.2% [2.5 µM] with BT-549 breast; 64.1% [2.5 µM] in the experiment with MDA-MB-435 melanoma. In addition, the growth is 41.5% [2.5 µM] in the experiment on SW-620 colon; 32.5% in the experiment on MCF7 breast (2.5 µM); 22.5% [middle of 4 runs] in the experiment on MCF7 breast (10 µM); -69.8% (active) and -100% (active) in the experiment with MCF7 breast (250 µM); 31% [2.5 µM] with HCT-116 colon; -44.3% [2.5 µM] (active) in the experiment with HCC-2998 colon. Besides, the growth in the experiment on KM12 colon is 48.6% [2.5 µM].
For the compound `CC(C)(C)c1ccc(O)c(C2CCCCC2)c1`, the growth with SR leukemia is 84.9%; in the experiment on RPMI-8226 leukemia it was 83%; in the experiment on OVCAR-8 ovarian, 96.3%; with OVCAR-5 ovarian, 101%; in the experiment on OVCAR-4 ovarian, 101%; in the experiment on SK-OV-3 ovarian, 109%. Also, the growth was 137% with IGROV1 ovarian; 110% in the experiment with OVCAR-3 ovarian; 117% with NCI/ADR-RES ovarian; 108% with T-47D breast; 127% in the experiment on BT-549 breast; 117% with MDA-MB-435 melanoma. Also, the growth was 99.6% in the experiment on SW-620 colon; 101% in the experiment with MCF7 breast (10 µM); 95% in the experiment with HCT-116 colon; 111% in the experiment with HCC-2998 colon; 91.1% in the experiment with KM12 colon.
As to `CCCCCCCCCCCCCCCCOP(=O)([O-])OCC[N+](C)(C)C`, the growth in the experiment with SR leukemia is 15%; in the experiment with RPMI-8226 leukemia, 7.31% (active); in the experiment on OVCAR-5 ovarian, 53.2%; in the experiment with OVCAR-4 ovarian, 78.3%; in the experiment with SK-OV-3 ovarian, 37.9%; in the experiment on IGROV1 ovarian it was 21.3%. Besides, the growth with OVCAR-3 ovarian was 33.4%; with HS 578T breast, 33.7%; in the experiment on NCI/ADR-RES ovarian it was 90%; in the experiment with T-47D breast, 73%; with BT-549 breast, 45%; with MDA-MB-435 melanoma, 68.3%. Besides, the growth with SW-620 colon was 50.9%; in the experiment with MCF7 breast (10 µM), 68.5%; with HCT-116 colon it was 24.6%; in the experiment on HCC-2998 colon it was 17.7%; in the experiment on KM12 colon, -90.4% (active).
Take `CCN(CC)CC(C)(C)C(=O)/C=C/c1ccc(Cl)c(Cl)c1`: the growth in the experiment with SR leukemia is 10.3%; in the experiment with RPMI-8226 leukemia it was 2.2% (active); with OVCAR-8 ovarian, -21.6% (active); in the experiment on OVCAR-5 ovarian, -43.1% (active); in the experiment on OVCAR-4 ovarian it was 30.3%; in the experiment on SK-OV-3 ovarian, 42.7%. The growth with IGROV1 ovarian was -7.68% (active); with OVCAR-3 ovarian, -66.3% (active); in the experiment on NCI/ADR-RES ovarian it was -12.6% (active); with T-47D breast it was -11.3% (active); with BT-549 breast, 16.4%; with MDA-MB-435 melanoma, 1.76% (active). The growth in the experiment on SW-620 colon was -39.5% (active); in the experiment on MCF7 breast (10 µM), -13.8% (active); in the experiment with HCT-116 colon, -60.6% (active); with HCC-2998 colon, -65.2% (active); in the experiment on KM12 colon, -4.49% (active).
In the case of `CCOC(=O)c1c(C)[nH]c(CO)c1C`, the growth in the experiment on SR leukemia is 101%; with RPMI-8226 leukemia, 97.8%; in the experiment with OVCAR-5 ovarian, 104%; in the experiment on OVCAR-4 ovarian it was 105%; with SK-OV-3 ovarian, 102%; in the experiment with IGROV1 ovarian it was 98%. Besides, the growth with OVCAR-3 ovarian was 103%; in the experiment with HS 578T breast, 109%; with NCI/ADR-RES ovarian it was 105%; with T-47D breast, 93.5%; in the experiment with BT-549 breast, 109%; in the experiment with MDA-MB-435 melanoma, 111%. Further, the growth is 109% in the experiment with SW-620 colon; 91.6% in the experiment on MCF7 breast (10 µM); 100% with HCT-116 colon; 109% in the experiment on HCC-2998 colon; 94.2% with KM12 colon.

Values taken from PubChem BioAssay (NCI).
